High-throughput results as filed in PubChem BioAssay.
Texas Red fluor – compounds fluorescent in Texas Red spectral region; Compound fluorescence, Texas Red channel, 547/618 nm; active compounds read high; max dye-equivalent concentration, M; actives 0.06% (n = 59,000); AID 587; in the data active = max dye-equivalent concentration above about 10 nM; inconclusive = between about 1.1 nM and that limit
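Pin-transferred compounds and Texas Red standards go into 100 mM Tris buffer, pH 8.0. After 15 min at room temperature, plates are imaged with 547/618 nm filters. Each value is a dye-equivalent concentration derived from the per-plate dye curve.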
A488 fluor – compound fluoresces in the A488 spectral region; max dye equivalency, M; compound autofluorescence, A488 spectral region, dye equivalency; Compound Type: qHTS ECL - MLSMR; actives 0.1% (n = 59,000)
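Compound autofluorescence was read in 100 mM Tris pH 8.0 after 15 min at room temperature, ex 480 nm/em 540 nm. Intensities were converted to A488 dye-equivalent concentration using an on-plate six-point A488 standard curve.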
Resorufin autofl – compounds fluorescent in resorufin spectral region; actives 0.04% (n = 59,000); Compound fluorescence, resorufin region 547/598 nm, buffer; active compounds read high; max dye-equivalent concentration, M; AID 588
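Dye-equivalent concentration values derive from comparing each well's 547/598 nm fluorescence against resorufin standards included on every plate. Incubation was 15 min at room temperature in 100 mM Tris, pH 8.0.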
A647 fluor – compound autofluorescence in A647 spectral region | AID 592 | 59,000 tested, under 10 active | max dye-equivalent concentration, M | Compound fluorescence, A647 channel (570/671 nm), Tris buffer;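 also: values scaled relative to a standard on each plate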
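Buffer was dispensed, compounds and Alexa 647 standards were pin-transferred, and plates sat 15 min at room temperature. Intensity at 570/671 nm was then converted to dye-equivalent concentration using the plate's A647 standard curve.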
Rhodamine fluor – compound fluoresces in the rhodamine spectral region; AID 594; max dye-equivalent concentration, M; actives 0.05% (n = 59,000); Rhodamine-region fluorescence, 547/598 nm, Tris buffer; active compounds read high; in the data active = max dye-equivalent concentration above about 11 nM; inconclusive = between about 1.1 nM and that limit
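Steps: pin-transfer compounds into pH 8.0 Tris (100 mM), hold 15 min at room temperature, image with a 547/598 nm filter pair, and convert intensities to rhodamine-equivalent concentration using a six-point on-plate rhodamine series.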
Fluorescein fluor – compound fluoresces in the fluorescein spectral region | Compound autofluorescence, 480/540 nm, fluorescein-equivalent; active compounds read high | max fluorescein-equivalent concentration, M | actives 0.91% (n = 59,000) | AID 593; in the data active = max fluorescein-equivalent concentration above about 10 nM; inconclusive = between about 1.1 nM and that limit
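In this qHTS profile, compound fluorescence was measured with a 480 nm/540 nm filter pair following a 15-min room-temperature incubation in 100 mM Tris (pH 8.0). A six-point fluorescein series on each plate served for normalization.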
Numbers without * were called inactive; i = inactive; ? = inconclusive; ! = not confirmed by another sample. Rows were chosen to be rich in hits. Some 0.95% of all compounds tested hit in one or more screens of this group. Unless noted, no rule for the calls is given here.

SMILES	Texas Red fluor	A488 fluor	Resorufin autofl	A647 fluor	Rhodamine fluor	Fluorescein fluor
CN(C)c1ccc(NC(=O)CCCc2ccccc2)cc1	?	i	i	3.9e-08	i	?
O=C1N=C(O)CN1/N=C\c1ccc(-c2ccc([N+](=O)[O-])cc2)o1	?	?	i	1e-09	i	4.2e-08M*!
N#[N+]c1ccc(Nc2ccccc2)cc1	i	i	i	1e-09	i	1.3e-08M*
C=C[C@H]1CN2CC[C@@H]1C[C@@H]2[C@@H](O)c1ccnc2ccc(OC)cc12	i	i	i	4.8e-08	i	?
COc1cc(/C=C\C(=O)N2CCCCC2=O)cc(OC)c1OC	i	i	i	1.7e-08	i	i
C=C(CO)[C@H]1Cc2c(ccc3c2O[C@H]2COc4cc(OC)c(OC)cc4[C@@H]2C3=O)O1	i	i	i	1.5e-08	i	i
N#CC1=C(N)C(C#N)(C#N)C(c2ccc[nH]2)C2CCCC=C12 (stereo unspecified)	i	i	i	1e-09	i	1.3e-08M*
COc1cccc(Cn2c(=O)c(-c3cccc(C#N)c3)nc3cnc(Nc4ccccc4)nc32)c1	i	i	i	3.1e-08	i	1.3e-08M*
O=C(c1ccco1)[C@@H]1[C@@H]2C(=O)N(c3ccc(Br)cc3)C(=O)[C@@H]2C2c3ccccc3C=CN21 (stereo partly specified)	?	i	i	4.2e-09	i	?
CC(=O)c1sc2nc(-c3cccs3)cc(C(F)(F)F)c2c1N	i	?	i	1e-09	i	7.2e-08M*
CO/N=C(\C(=O)N[C@@H]1C(=O)N2C(C(=O)O)=C(CSc3nc(=O)c(O)nn3C)CS[C@@H]12)c1csc(N)n1	i	i	i	1e-09	i	?
COc1ccc(NC(=O)/C=C\c2ccc(Cl)cc2)cc1	?	i	i	1e-09	i	?
NC1=CC(=O)c2cccc3cccc1c23	i	?	i	2.6e-08	i	3.6e-08M*
CN[C@H]1[C@H](O)[C@@H](O[C@@H]2[C@H](O)[C@@H](O[C@H]3OC(CN)=CC[C@H]3N)[C@@H](N)C[C@H]2N)OC[C@@]1(C)O	i	i	i	1e-09	i	?
NC(=O)C1=CN([C@@H]2O[C@@H](COP(=O)(O)OP(=O)(O)OC[C@@H]3O[C@H](n4cnc5c(N)ncnc54)[C@@H](OP(=O)(O)O)[C@@H]3O)[C@H](O)[C@@H]2O)C=CC1	i	i	i	4.9e-08	i	?
Cc1ccc(C2c3sc(=O)[nH]c3SC3C(=O)NC(=O)C32)cc1 (stereo unspecified)	i	i	i	1e-09	i	1.2e-08M*
COc1cc(O)c2c(O)c3c(c4c2c1[C@@]1(C4)C(C)=CCCC1(C)C)[C@H](O)[C@@]1(O)CC(=O)C(C(N)=O)=C(O)[C@]1(O)C3=O	i	i	i	1e-09	i	2.1e-08M*
CN(C)c1ccc(/C=c2\sc3n(c2=O)CCCN=3)cc1	i	i	i	1e-09	i	1.5e-08M*
O=C1c2ccccc2C(=O)c2c(NC3CCCCC3)ccc(Nc3ccc(S(=O)(=O)O)cc3)c21	6.1e-08M*	i	?	3.3e-08	1.2e-08M*	?
CC(=O)NCCN=C(C)c1sc2ccccc2c1O	?	i	i	3.7e-08	i	?
Cc1cccc(OCC(=O)NCC(=O)n2nc(C)cc2C)c1	i	i	i	7.9e-08	i	1.2e-08M*
CN1CC=C2C(C#N)=C(N)C(C#N)(C#N)[C@H](c3cccc(Cl)c3)C2C1 (stereo partly specified)	?	?	i	4.8e-09	i	4.1e-08M*
CCOC(=O)c1sc(N)c(C#N)c1COC(=O)CNC(=O)c1ccccc1	i	i	i	9.1e-09	i	3e-08M*
CCOC(=O)N1CCc2c(sc3c2C(=O)NC(c2ccc(-c4ccc(Cl)cc4)o2)N3)C1 (stereo unspecified)	i	i	i	1e-09	i	i
COc1cc([C@@H]2[C@H]3CN(C)CC=C3C(C#N)=C(N)C2(C#N)C#N)cc2c1OCO2	i	i	i	5.1e-08	i	1.1e-08M*
SMILES	Texas Red fluor	A488 fluor	Resorufin autofl	A647 fluor	Rhodamine fluor	Fluorescein fluor
COc1ccc(NC(=O)[C@@H]2[C@@H]3C(=O)N(C4CCCCC4)C(=O)[C@@H]3C3c4ccccc4C=CN32)cc1 (stereo partly specified)	i	i	i	1.8e-09	i	?
CCCn1c(=C(C#N)C#N)s/c(=C2\C=Cc3ccccc3N2CC)c1=O	?	i	?	9.4e-09	?	2.1e-08M*
COc1ccc(O)c(C(=O)c2cc(C#N)c(=O)n(CCN3CCOCC3)c2)c1	i	i	i	1e-09	i	i
Nc1cc(C(=O)O)[nH]c(=O)n1	i	i	i	6.4e-09	i	1.1e-08M*
CCOC(=O)c1cnc(-n2nc(C)cc2C)nc1Nc1ccc(N(C)C)cc1	?	i	i	4.5e-08	i	?
CCCN1C[C@@H](CSC)C[C@H]2c3cccc4[nH]cc(c34)C[C@@H]21	?	i	i	1.2e-09	i	?
